Laboratory results: PubChem BioAssay (EPA / NIEHS)
Where a structure was tested more than once in an assay, its records may differ in their call. The source made the active and inactive calls. Rule for the calls: active = hit-call score of the fitted dose curve at least 0.9, where 1 is the maximum; inactive = score below 0.9.

read-out: Decorin, DCN (gene 1634); assay: BSK_MyoF_Decorin: BioMAP Diversity Plus: MyoF Assay for Decorin Biomarker Activity (AID 2284265); conditions: primary human lung fibroblasts
Method: BSK_MyoF is a cell-based, multiplexed-readout assay that uses lung fibroblasts, […], with measurements taken at 24 hours after chemical dosing in a microplate: 96-well plate.BSK_MyoF_Decorin is an assay component measured in the BSK_MyoF assay. It measures Decorin antibody related to regulation of gene expression using ELISA technology.Data from the assay component BSK_MyoF_Decorin was analyzed at the endpoint, BSK_MyoF_Decorin, in the positive analysis fitting direction relative to DMSO as the negative control and baseline of activity. Using a type of binding reporter, gain or loss-of-signal activity can be used to understand protein changes. To generalize the intended target to other relatable targets, this assay endpoint is annotated to the 'cell adhesion molecules' intended target family, where the subfamily is 'decorin'.
The levels of cell surface (or secreted, indicated by the prefix "s") biomarker endpoints were measured by ELISA. Overt cytotoxicity to cells in confluent adherent cultures (all systems other than the BT system) was assessed by measuring total protein levels using sulforhodamine B (SRB) staining in parallel cultures at the time of biomarker measurements, indicated as SRB endpoints. For proliferation assays for adherent cell types, individual cell types are cultured at sub-confluence and relative cell numbers quantified by SRB staining at time points optimized for each system (48 h: 3C and CASM3C systems; 72 h: BT and HDF3CGF systems; 96 h: SAg system). SRB was performed by staining cells with 0.1% SRB after fixation with 10% TCA and reading wells at 560 nm.Viability and proliferation of PBMC (T cells) was quantified by Alamar Blue reduction for the SAg and BT systems. For PBMC viability (referred to as PBMC Cytotoxicity within the assay endpoint names), cells were plated (75,000/well in a 96-well plate) and then chemical samples added for 1 h before addition of activators, SEB and TSST-1 (20 ng/mL final concentration each). Cells were incubated for 90 h. Then, Alamar Blue (20 uL/well) (Invitrogen, Cat DAL1100) was added for 6 h, and the plates were read with a fluorescence microplate reader at 546/580 nm (excitation/emission). For PBMC proliferation, cells were plated and activated as above but incubated for only 16 h prior to addition of Alamar Blue. Plates were read after 6 h.

Structure (SMILES) | outcome | AC50
OCC(O)CC(F)(F)C(F)(F)C(F)(F)C(F)(F)C(F)(F)C(F)(F)C(F)(F)C(F)(F)F (stereo not given) | inactive | 
O=C(O)C(F)(F)C(F)(F)C(F)(F)OC(F)(F)F | inactive | 
O=S(=O)(Cl)C(F)(F)C(F)(F)C(F)(F)C(F)(F)C(F)(F)C(F)(F)C(F)(F)C(F)(F)F | inactive | 22.3 µM (active)
O=C=NCc1cccc(CN=C=O)c1 | inactive | 
O=C(O)C(F)(F)C(F)(F)C(F)(F)C(F)(F)C(F)(F)C(F)(F)C(F)F | inactive | 
CC1=CC2C3C=CC(C3)C2C1C (stereo not given) | inactive | 
CCN(CC)c1ccc(C=O)cc1 | inactive | 
CCOC(C=C(C)CCC=C(C)C)OCC |  | 0.016 µM (active)
O=C(O)C(F)(F)C(F)(F)C(F)(F)OC(F)(C(F)(F)F)C(F)(F)F | inactive | 
Brc1nc2ccccc2s1 | inactive | 
O=S(=O)(O)CCC(F)(F)C(F)(F)C(F)(F)C(F)(F)C(F)(F)C(F)(F)C(F)(F)C(F)(F)F | inactive | 
C[Si](Cl)(Cl)CCC(F)(F)C(F)(F)C(F)(F)C(F)(F)C(F)(F)C(F)(F)F | inactive | 
C=CC(=O)OCCC(F)(F)C(F)(F)C(F)(F)C(F)(F)F | inactive | 
O=C(Cl)C(F)(F)C(F)(F)C(F)(F)C(F)(F)C(F)(F)C(F)(F)C(F)(F)F | inactive | 
NS(=O)(=O)C(F)(F)C(F)(F)C(F)(F)C(F)(F)C(F)(F)C(F)(F)F | inactive | 
FC(F)(F)C(F)(F)C(F)(F)C(F)(F)C(F)(F)C(F)(F)CC[Si](Cl)(Cl)Cl | inactive | 
CN(C(=O)C(F)(F)C(F)(F)C(F)(F)F)[Si](C)(C)C | inactive | 
NC(=O)C(F)(F)C(F)(F)C(F)(F)C(F)F | inactive | 
NC(O)(C(F)(F)F)C(F)(F)F | inactive | 

Structure (SMILES) | outcome | AC50
O=C(F)C1(F)C(F)(F)C(F)(F)C(F)(F)C(F)(F)C1(F)F | inactive | 
OCCCCC(F)(F)C(F)(F)C(F)(F)C(F)(F)F | inactive | 
O=C1c2c(O)ccc(Nc3ccc(CCO)cc3)c2C(=O)c2c([N+](=O)[O-])ccc(O)c21 |  | 9.73 µM (active)
Nc1cc([N+](=O)[O-])cc(Cl)c1O | inactive | 
Cc1cc(C)c(O)c(C(C)(C)C)c1 |  | 35.4 µM (active)
Cc1cc(O)c(C(C)(C)C)cc1C(C)(C)C |  | 5.16 µM (active)
C=C(C)C(=O)OCC(F)(F)C(F)(F)C(F)(F)C(F)F | inactive | 
CCN(CCO)S(=O)(=O)C(F)(F)C(F)(F)C(F)(F)C(F)(F)C(F)(F)C(F)(F)C(F)(F)C(F)(F)F | inactive | 19.4 µM (active)
O=C(c1ccccc1)c1ccc(O)cc1O | inactive | 
OCC(O)CC(F)(F)C(F)(F)C(F)(F)C(F)(F)F (stereo not given) | inactive | 
O=C(O)C(F)(F)OC(F)(F)C(F)(F)OC(F)(F)C(F)(F)OC(F)(F)F | inactive | 
O=C=Nc1cccc2c(N=C=O)cccc12 | inactive | 
OCC(F)(F)C(F)(F)C(F)(F)CO | inactive | 
O=C(O)CCC(F)(F)C(F)(F)C(F)(F)F | inactive | 
O=S(=O)(OCC(F)(F)F)C(F)(F)C(F)(F)C(F)(F)C(F)(F)F | inactive | 
O=C1C=CC(=O)N1c1ccc(Cc2ccc(N3C(=O)C=CC3=O)cc2)cc1 | inactive | 
FC(F)(F)C(F)(F)C(F)(F)C(F)(F)C(F)(F)C(F)(F)C(F)(F)CCI | inactive | 
CCN(CC)c1ccc2c(c1)Oc1cc(N(CC)CC)ccc1C21OC(=O)c2ccccc21 | inactive | 
CCN(CC)c1ccc(C=O)c(O)c1 | inactive | 
